Source: PubChem BioAssay
SARS PLP yeast = inhibitors of SARS-CoV papain-like protease in yeast; S. cerevisiae expressing SARS-CoV PLpro, growth rescue; Potency, µM (doses to about 32.9 µM), most hits filed as activators; actives 0.19% (n = 330,000); AID 485353; calls by dose curve; further: nearly all actives have a fitted effect of over 55% in size
Pf growth 48h = inhibits P. falciparum growth in the first generation, 48 h. P. falciparum luciferase growth in erythrocytes, 48 h. Potency, µM (top dose mostly 28.7 µM), usual class: inhibitors. actives 5.9% (n = 310,000)
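Parasite viability was followed by luminescence of a genomically integrated firefly luciferase. Cultures held 0.1% parasitemia at 2% hematocrit (final), incubated under 5% CO2 at 37 C.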
Pf growth 96h = P. falciparum growth inhibition at 96 hour, primary screen for plastid delayed-death inhibitors; P. falciparum luciferase reporter growth, 96 h; actives 6.9% (n = 320,000); Potency, µM (titrated, usually from 28.7 µM), actives largely listed as inhibitors
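P. falciparum expressing integrated firefly luciferase grown in erythrocytes (2% hematocrit, 0.05% parasitemia final) with compounds for 96 hours at 37 C, 5% CO2. Growth inhibition read as loss of luminescence after adding luciferase detection reagent.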
AMA1-RON2 inh = AMA1-RON2 (P. falciparum) interaction inhibition. AlphaScreen AMA1-biotinylated RON2 peptide binding. Potency, µM (top dose mostly 58.2 µM), most hits filed as inhibitors. actives 0.2% (n = 360,000). AID 720542; further: nearly all actives have a fitted effect of over 45% in size
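AMA1 (3D7) with his tag at 25 nM final met compounds first, then biotinylated RON2 peptide at 25 nM; detection used donor plus acceptor beads, 10 µg/mL apiece, read by AlphaScreen after 30 min at room temperature.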
Each line names hits and unclear results; the compound was inactive in the other large screens. Compounds with a hit are over-represented: about 9.4% of the library has one in this group of screens. Unless noted, the call rests on the fitted dose curve; in most records, active means well fitted curve in the direction sought with a large enough effect; inconclusive means small, poorly fitted or top-dose-only effect, or another doubt; inactive means no such curve, though single readings can be large; an effect the other way counts as inactive or inconclusive.

O=C(Nc1cc(Cl)ccc1Cl)c1cc(-c2ccco2)on1	none
CCCC1(c2ccccc2)NC(=O)N(C/C=C/Cl)C1=O (stereo not drawn)	Pf growth 96h inconclusive
Cc1oc(-c2ccc(F)cc2)nc1CN(Cc1ccccn1)CC1CCCO1 (stereo not drawn)	Pf growth 48h inconclusive, Pf growth 96h inconclusive
CCOC(=O)/C(C(=Nc1ccccc1)Nc1ccccc1)=C(\C)O	Pf growth 96h 10µM
CC(NC(=O)COC(=O)/C=C/c1ccco1)c1ccccc1 (stereo not drawn)	none
CCCCCC(=O)NC(=S)Nc1ccc(N2CCOCC2)cc1	SARS PLP yeast 13µM
Cc1ccc2c(c1)/C(=C/c1ccccc1C)C(=O)N2	none
Cc1nnc(N/N=C/c2cccc(OCc3ccc(Cl)c(Cl)c3)c2)n1N	Pf growth 48h 13µM, Pf growth 96h inconclusive
Cc1cccc(C)c1NC(=O)c1cccc(COc2cc(Cl)ccc2Cl)c1	Pf growth 48h inconclusive, Pf growth 96h inconclusive
CCCc1cc(=O)n2[nH]c(NCc3c(F)cccc3Cl)nc2n1	Pf growth 96h 12µM
Cc1cccc(N2CCN(Cc3ccc([N+](=O)[O-])o3)CC2)c1C	AMA1-RON2 inh inconclusive
Cc1cc(CC(C)C)n(-c2nc3ccccc3c(=O)n2OCc2ccccc2)n1	Pf growth 48h inconclusive, Pf growth 96h 12µM
S=C(NCc1ccccc1)Nc1ccc(Oc2ccccc2)cc1	Pf growth 48h inconclusive, Pf growth 96h inconclusive
COc1cc(O)c(CC=C(C)C)c(O)c1C(=O)CCc1ccc(O)cc1	Pf growth 48h 9.3µM
CCOC(=O)c1c(NC(=O)CN(CC)CC)sc2c1CCC2	Pf growth 48h 11.7µM
COc1ccc(NC(=O)c2ccc(S(=O)(=O)N3CC(C)OC(C)C3)cc2)cc1 (stereo not drawn)	none (no result: Pf growth 48h, Pf growth 96h)
C=C(C)c1cccc(C(C)(C)NC(=O)N2CCCC2)c1	Pf growth 96h 13.1µM
Cc1ccc(C(=O)NCCOC23CC4CC(CC(C4)C2)C3)cc1	Pf growth 48h 2.9µM, Pf growth 96h 2.1µM
CCNC1(C(N)=O)CCN(Cc2ccccc2)CC1	none (no result: SARS PLP yeast, Pf growth 48h, Pf growth 96h)
COCCn1nnnc1C(c1ccc(OC)c(OC)c1)N1CCN(c2nc3ccccc3s2)CC1 (stereo not drawn)	Pf growth 48h 13µM, Pf growth 96h 2.9µM
COc1cc(OC)c(OC)cc1/C=C1/Cc2ccccc2C1=O	Pf growth 96h inconclusive
COc1ccc([C@@H]2C[C@H](c3ccccc3)Oc3cc(OC)c(OC)c(OC)c32)cc1	Pf growth 48h 9.28µM, Pf growth 96h inconclusive
COc1ccc(C)cc1S(=O)(=O)Nc1cc2c3c(c1)C(C)C(=O)N3CCC2 (stereo not drawn)	Pf growth 48h inconclusive, Pf growth 96h inconclusive
CC(C)(C)c1ccc(C2CC2C(=O)N/N=C\c2ccc[nH]2)cc1 (stereo not drawn)	Pf growth 48h inconclusive
CSc1nnc2n(-c3ccc(C)cc3)c(=O)c3c4c(sc3n12)COC(C(C)C)C4 (stereo not drawn)	none (no result: Pf growth 48h)
C/C(CC(=O)Nc1ccccn1)=N\NC(=O)C(=O)Nc1cccc(Cl)c1C	Pf growth 96h inconclusive
COc1ccc(-c2nc3ccc(N4CCN(C)CC4)cc3c(=O)[nH]2)cc1	Pf growth 48h inconclusive
COc1ccc(C2=NN(C(=O)CSc3nc(=O)n4cccc(C)c4n3)C(c3ccc(C)cc3)C2)cc1 (stereo not drawn)	Pf growth 48h 12µM, Pf growth 96h inconclusive (no result: SARS PLP yeast)
COc1ccc(C2N(c3cc(Cl)ccc3OC)C(=O)C3CCCN32)c(OC)c1 (stereo not drawn)	Pf growth 96h 0.93µM (no result: Pf growth 48h)
OC(C#Cc1ccccn1)c1cccs1 (stereo not drawn)	Pf growth 48h 10µM
CCCN(CCC)CCNC(=O)C1CC(=O)N(c2ccc(OC)cc2)C1c1ccc(OC)cc1 (stereo not drawn)	Pf growth 48h inconclusive, Pf growth 96h 1.7µM
COc1ccc(-c2c(-c3ccccc3OC)sc3ccccc23)cc1OC	Pf growth 48h inconclusive, Pf growth 96h 9.3µM
CCOc1ccc(NC(=O)CN(C)C(=O)c2csc3c2CCCC3)cc1OCC	Pf growth 48h 13µM, Pf growth 96h inconclusive
CSc1scc2c1-c1nc(SCC(=O)C(C)(C)C)ncc1CC2	Pf growth 48h 9.28µM, Pf growth 96h 9.28µM
COc1ccc(N/C(=N/c2nc(C)cc(C)n2)NC(=O)Nc2ccc(Cl)c(Cl)c2)c(OC)c1	Pf growth 48h 12µM, Pf growth 96h 10µM
CCOC(=O)C(NC(=O)c1ccccc1Cl)(Nc1sc2c(c1C(N)=O)CCC2)C(F)(F)F (stereo not drawn)	Pf growth 48h inconclusive, Pf growth 96h 4.1µM
Cc1ccc(-c2nnn(CC(=O)N(c3ccccc3F)C(C(=O)NC3CCCC3)c3ccco3)n2)o1 (stereo not drawn)	Pf growth 48h inconclusive, Pf growth 96h inconclusive
Cc1cccc(CSCc2ccc(C(=O)O)o2)c1	none
NC(=O)c1ccccc1OC1CCC1	none
CCOC(=O)c1c(N)sc(C(=O)N2CCCCCC2)c1C	none
Cc1ccc2c(c1C)NC(=O)C21N2CCCC2C(C(=O)c2ccc3ccccc3c2)C12C(=O)Nc1ccccc12 (stereo not drawn)	Pf growth 48h 9.3µM, Pf growth 96h 9.3µM
CC(=O)N1N=C(c2ccco2)CC1c1cccs1 (stereo not drawn)	none
CCN(CCNC(=O)C1CCN(S(=O)(=O)c2cccc3cccnc23)CC1)c1ccccc1	Pf growth 48h 6.6µM
CC(=O)NCCOc1cccc2ccccc12	Pf growth 96h inconclusive
CCN(CC)S(=O)(=O)c1ccc(N2CCOCC2)c(NS(=O)(=O)c2cccs2)c1	none
COc1ccc(NC(=O)CN(C)C(=O)c2sc3ccccc3c2Cl)cc1	none
O=C(C1CCCCC1)N1CCC(CO)(Cc2ccccc2Cl)CC1	none
Cc1ccc(NC(=O)C2CCN(S(=O)(=O)c3ccc4c(c3)NC(=O)C(C)S4)CC2)cc1C (stereo not drawn)	Pf growth 48h 10µM, Pf growth 96h inconclusive
CCOC(=O)c1c(C)n(Cc2ccccc2)c2ccc(OCC(O)Cn3nc(C)cc3C)cc12 (stereo not drawn)	Pf growth 48h 12µM
CC(C)(C)C(C(Oc1ccc(Cl)cc1)n1cncn1)n1nnnc1C(c1cccc(Cl)c1)N1CCCCC1 (stereo not drawn)	Pf growth 48h 1.85µM, Pf growth 96h 2.08µM (no result: AMA1-RON2 inh)
Cc1ccc(OCc2ccc(C(=O)Nc3cc(C)on3)o2)c([N+](=O)[O-])c1	Pf growth 96h inconclusive
CN1/C(=C\C(=O)CSc2cccc[n+]2[O-])C(C)(C)c2ccccc21	SARS PLP yeast inconclusive, Pf growth 96h 3.3µM
CC(C)C(NC(=O)CCNC(=O)c1ccc(C(C)(C)C)cc1)c1nc2ccccc2[nH]1 (stereo not drawn)	Pf growth 48h 8.3µM, Pf growth 96h inconclusive
NS(=O)(=O)c1ccc(CCNC(=O)C2CCN(S(=O)(=O)c3cccc4cccnc34)CC2)cc1	none
Cc1cccc(N(Cc2ccccc2)C(=O)c2cccc(S(=O)(=O)N3CC(C)OC(C)C3)c2)c1 (stereo not drawn)	Pf growth 48h 13.1µM, Pf growth 96h inconclusive
CC(=O)c1ccc(NC(=O)C2CCC(C)(C(=O)O)C2(C)C)cc1 (stereo not drawn)	Pf growth 96h inconclusive
O=C(NC(=S)Nc1ccc(N2CCOCC2)c(Cl)c1)c1cccs1	Pf growth 48h inconclusive, Pf growth 96h 2.3µM
Cc1ccc(Cn2nnc3c(=O)n(Cc4cc(C)ccc4C)cnc32)cc1	Pf growth 48h inconclusive, Pf growth 96h 1.5µM
N[C@@H](CO)c1cn([C@@H](Cc2cc3ccccc3[nH]2)C(=O)N2CCNCC2)nn1	none
CC(=O)NC12CC3CC(C1)CC(C(=O)NCC(=O)Nc1c(C)cc(C)cc1C)(C3)C2	none
Cc1ccc(-n2c(N)c(-c3nc4ccccc4n3C)sc2=S)cc1	Pf growth 48h 1.5µM
